Screen size: about 5,500 compounds; about 2,000 (36%) were called active. Roughly 18% stayed inconclusive and do not appear here. Rule as the data show it: active = normalized growth mostly below about 0.91 (no sharp cut-off); inconclusive = no clear call, values can overlap the other calls; inactive = mostly above about 0.92. This is one part of the list.
Assay: chemical genetic growth profiling, strain panel (AID 1159580);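 also: tested at 20 µM; growth read once vehicle control cultures reached saturation at 30 °C; 1 = growth at the plate median or of vehicle wells; lower values mean less growth of the strain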
Details: growth OD

Measured: normalized growth

N#CC1COc2ccccc2O1 (centres undefined)
inactive: S. cerevisiae deletion strains, locus YAL013W, strain DEP1, hits give low values 1.01 | S. cerevisiae deletion strains, locus YBR229C, strain ROT2, hits give low values 0.993 | S. cerevisiae deletion strains, locus YDL101C, strain DUN1, hits give low values 1.01 | S. cerevisiae deletion strains, locus YDR150W, strain NUM1, hits give low values 1.03 | S. cerevisiae deletion strains, locus YEL061C, strain CIN8, hits give low values 1.01 | S. cerevisiae deletion strains, locus YGR078C, strain PAC10, hits give low values 0.999 | S. cerevisiae deletion strains, locus YGR229C, strain SMI1, hits give low values 0.999 | S. cerevisiae deletion strains, locus YHR030C, strain SLT2, hits give low values 1.03 | S. cerevisiae deletion strains, locus YHR087W, strain rtc3, hits give low values 0.989 | S. cerevisiae deletion strains, locus YJR043C, strain POL32, hits give low values 1.03 | S. cerevisiae deletion strains, locus YJR075W, strain HOC1, hits give low values 0.973 | S. cerevisiae deletion strains, locus YKL190W, strain CNB1, hits give low values 1.02 | S. cerevisiae deletion strains, locus YLR039C, strain RIC1, hits give low values 1 | S. cerevisiae deletion strains, locus YLR058C, strain SHM2 (second series), hits give low values 0.994 | S. cerevisiae deletion strains, locus YLR085C, strain ARP6, hits give low values 1.01 | S. cerevisiae deletion strains, locus YLR262C, strain YPT6, hits give low values 0.997 | S. cerevisiae deletion strains, locus YML094W, strain GIM5, hits give low values 1.01 | S. cerevisiae deletion strains, locus YMR219W, strain ESC1, hits give low values 0.999 | S. cerevisiae deletion strains, locus YMR263W, strain SAP30, hits give low values 1.03 | S. cerevisiae deletion strains, locus YMR307W, strain GAS1, hits give low values 1.1 | S. cerevisiae deletion strains, locus YNL153C, strain GIM3, hits give low values 0.996 | S. cerevisiae deletion strains, locus YNL298W, strain CLA4 (second series), hits give low values 1.04 | S. cerevisiae deletion strains, locus YNL322C, strain KRE1, hits give low values 0.984 | S. cerevisiae deletion strains, locus YNR030W, strain Alg12, hits give low values 1.01 | S. cerevisiae deletion strains, locus YPL055C, strain LGE1, hits give low values 1.13 | S. cerevisiae deletion strains, locus YPL241C, strain CIN2, hits give low values 0.998 | S. cerevisiae deletion strains, locus YPR135W, strain CTF4, hits give low values 1.04 | S. cerevisiae strains, strain wild type, hits give low values 1.01

S=c1ccss1
inactive: S. cerevisiae deletion strains, locus YAL030W, strain snc1, hits give low values 0.997 | S. cerevisiae deletion strains, locus YBL061C, strain skt5, hits give low values 0.989 | S. cerevisiae deletion strains, locus YBR009C, strain hhf1, hits give low values 0.915 | S. cerevisiae deletion strains, locus YBR023C, strain chs3, hits give low values 0.972 | S. cerevisiae deletion strains, locus YBR171W, strain sec66, hits give low values 0.994 | S. cerevisiae deletion strains, locus YBR279W, strain paf1, hits give low values 0.948 | S. cerevisiae deletion strains, locus YCL011C, strain gbp2, hits give low values 0.916 | S. cerevisiae deletion strains, locus YCL016C, strain dcc1, hits give low values 0.977 | S. cerevisiae deletion strains, locus YCL069W, strain vba3, hits give low values 1 | S. cerevisiae deletion strains, locus YCR088W, strain abp1, hits give low values 1 | S. cerevisiae deletion strains, locus YDL005C, strain med2, hits give low values 0.987 | S. cerevisiae deletion strains, locus YDL040C, strain nat1, hits give low values 0.985 | S. cerevisiae deletion strains, locus YDR001C, strain nth1, hits give low values 1 | S. cerevisiae deletion strains, locus YDR159W, strain sac3, hits give low values 1.06 | S. cerevisiae deletion strains, locus YDR195W, strain ref2 1.1 | S. cerevisiae deletion strains, locus YDR297W, strain sur2, hits give low values 0.993 | S. cerevisiae deletion strains, locus YDR334W, strain swr1, hits give low values 0.931 | S. cerevisiae deletion strains, locus YDR335W, strain msn5, hits give low values 0.992 | S. cerevisiae deletion strains, locus YDR392W, strain spt3, hits give low values 1.02 | S. cerevisiae deletion strains, locus YEL003W, strain gim4, hits give low values 1.01 | S. cerevisiae deletion strains, locus YEL037C, strain rad23, hits give low values 0.984 | S. cerevisiae deletion strains, locus YEL061C, strain CIN8 (second series), hits give low values 1.01 | S. cerevisiae deletion strains, locus YER015W, strain faa2, hits give low values 0.984 | S. cerevisiae deletion strains, locus YER016W, strain bim1, hits give low values 0.984 | S. cerevisiae deletion strains, locus YER111C, strain swi4, hits give low values 1.01 | S. cerevisiae deletion strains, locus YER155C, strain BEM2 (second series), hits give low values 0.979 | S. cerevisiae deletion strains, locus YGL167C, strain pmr1, hits give low values 1 | S. cerevisiae deletion strains, locus YGL173C, strain kem1, hits give low values 0.926 | S. cerevisiae deletion strains, locus YGL227W, strain vid30, hits give low values 1.01 | S. cerevisiae deletion strains, locus YGL240W, strain doc1, hits give low values 0.96 | S. cerevisiae deletion strains, locus YHR027C, strain rpn1, hits give low values 0.943 | S. cerevisiae deletion strains, locus YHR142W, strain chs7, hits give low values 0.94 | S. cerevisiae deletion strains, locus YJL092W, strain hpr5, hits give low values 0.991 | S. cerevisiae deletion strains, locus YJL095W, strain BCK1 (second series), hits give low values 0.99 | S. cerevisiae deletion strains, locus YJL115W, strain asf1, hits give low values 0.994 | S. cerevisiae deletion strains, locus YJL129C, strain trk1, hits give low values 0.927 | S. cerevisiae deletion strains, locus YJL154C, strain vps35, hits give low values 0.997 | S. cerevisiae deletion strains, locus YJL164C, strain tpk1, hits give low values 0.956 | S. cerevisiae deletion strains, locus YJL166W, strain qcr8, hits give low values 0.914 | S. cerevisiae deletion strains, locus YJL187C, strain SWE1, hits give low values 0.965 | S. cerevisiae deletion strains, locus YKL160W, strain elf1, hits give low values 0.947 | S. cerevisiae deletion strains, locus YKR026C, strain gcn3, hits give low values 0.993 | S. cerevisiae deletion strains, locus YKR091W, strain srl3, hits give low values 0.992 | S. cerevisiae deletion strains, locus YLL001W, strain dnm1, hits give low values 0.939 | S. cerevisiae deletion strains, locus YLL026W, hits give low values 0.967 | S. cerevisiae deletion strains, locus YLL041C, strain sdh2, hits give low values 1 | S. cerevisiae deletion strains, locus YLR027C, strain aat2, hits give low values 0.943 | S. cerevisiae deletion strains, locus YLR221C, strain rsa3, hits give low values 0.924 | S. cerevisiae deletion strains, locus YLR258W, strain gsy2, hits give low values 0.965 | S. cerevisiae deletion strains, locus YLR262C, strain YPT6 (second series), hits give low values 0.866 | S. cerevisiae deletion strains, locus YLR320W, strain mms22, hits give low values 0.939 | S. cerevisiae deletion strains, locus YLR342W, strain FKS1, hits give low values 0.973 | S. cerevisiae deletion strains, locus YLR370C, strain arc18, hits give low values 0.929 | S. cerevisiae deletion strains, locus YLR384C, strain iki3, hits give low values 0.996 | S. cerevisiae deletion strains, locus YML120C, strain ndi1, hits give low values 1.02 | S. cerevisiae deletion strains, locus YMR058W, strain fet3, hits give low values 0.962 | S. cerevisiae deletion strains, locus YMR125W, strain sto1, hits give low values 1.04 | S. cerevisiae deletion strains, locus YMR129W, hits give low values 0.984 | S. cerevisiae deletion strains, locus YMR205C, strain PFK2, hits give low values 0.935 | S. cerevisiae deletion strains, locus YMR231W, strain pep5, hits give low values 0.995 | S. cerevisiae deletion strains, locus YNL071W, strain lat1, hits give low values 0.922 | S. cerevisiae deletion strains, locus YNL209W, strain ssb2, hits give low values 0.981 | S. cerevisiae deletion strains, locus YNL248C, strain rpa49, hits give low values 1.01 | S. cerevisiae deletion strains, locus YNL322C, strain KRE1 (second series), hits give low values 0.99 | S. cerevisiae deletion strains, locus YNR049C, strain mso1, hits give low values 1 | S. cerevisiae deletion strains, locus YOR001W, strain rrp6, hits give low values 0.98 | S. cerevisiae deletion strains, locus YOR080W, strain dia2, hits give low values 1 | S. cerevisiae deletion strains, locus YOR265W, strain rbl2, hits give low values 0.992 | S. cerevisiae deletion strains, locus YOR290C, strain snf2, hits give low values 0.866 | S. cerevisiae deletion strains, locus YPL106C, strain sse1, hits give low values 0.958 | S. cerevisiae deletion strains, locus YPL240C, strain hsp82, hits give low values 0.986
active: S. cerevisiae deletion strains, locus YAL021C, strain ccr4, hits give low values 0.679 | S. cerevisiae deletion strains, locus YAL026C, strain drs2, hits give low values 0.779 | S. cerevisiae deletion strains, locus YBR231C, strain swc5, hits give low values 0.895 | S. cerevisiae deletion strains, locus YDR069C, strain doa4, hits give low values 0.835 | S. cerevisiae deletion strains, locus YDR137W, strain rgp1, hits give low values 0.805 | S. cerevisiae deletion strains, locus YFR010W, strain ubp6, hits give low values 0.839 | S. cerevisiae deletion strains, locus YGL253W, strain hxk2, hits give low values 0.818 | S. cerevisiae deletion strains, locus YHR013C, strain ard1, hits give low values 0.77 | S. cerevisiae deletion strains, locus YLR357W, strain rsc2, hits give low values 0.807 | S. cerevisiae deletion strains, locus YOR070C, strain gyp1, hits give low values 0.911 | S. cerevisiae deletion strains, locus YOR083W, strain WHI5, hits give low values 0.857 | S. cerevisiae deletion strains, locus YOR106W, strain vam3, hits give low values 0.646 | S. cerevisiae deletion strains, locus YOR270C, strain vph1, hits give low values 0.423 | S. cerevisiae deletion strains, locus YPL051W, strain arl3, hits give low values 0.904 | S. cerevisiae deletion strains, locus YPL078C, strain atp4, hits give low values 0.872

— PubChem BioAssay AID1159580 (chemical genetic matrix, 2015)
